Assay outcomes (PubChem)
TDP1 cell noCPT = qHTS for Inhibitors of human tyrosyl-DNA phosphodiesterase 1 (TDP1): qHTS in cells in absence of CPT | Potency, µM (titrated, usually from 46.2 µM), without a hit: top-dose activity change, negative = growth inhibition, most hits filed as inhibitors | DT40 Tdp1-/- hTDP1 cells, no CPT, ATP luminescence, 48 h | 420,000 compounds, 15% hits | AID 686978, 2013; also: % is scaled to controls: 0 for no effect and ±100 for the full control effect; nearly all actives have a fitted effect of over 55% in size
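DT40 Tdp1-/-;hTDP1 cells, no CPT (DMSO vehicle only), 400 cells/well; compounds pin-transferred; ≥48 hr, 37 °C; CellTiter-Glo 30 min RT dark, luminescence read.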
ATXN viability = Viability Counterscreen for Primary qHTS for Inhibitors of ATXN expression | S2 cells (HEK-293 line with an ATXN2-luciferase reporter) viability, CellTiter-Fluor protease fluorescence, 24 h | Potency, µM (series often up to 56.7 µM), actives largely listed as cytotoxic | 400,000 compounds, 0.49% hits; also: nearly all actives have a fitted effect of over 40% in size
ATXN2 expr inh = Primary qHTS for Inhibitors of ATXN expression | HEK-293 ATXN2-luciferase reporter, luminescence, 24 h | 360,000 compounds, 0.72% hits | Potency, µM (titrated, usually from 57 µM), for inactives: top-dose activity change, negative = inhibition, most hits filed as inhibitors; also: % is scaled to controls: 0 for no effect and ±100 for the full control effect; nearly all actives have a fitted effect of over 55% in size
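qHTS (up to 57 uM final) was run with 24 h compound exposure of reporter cells at 37 °C. Each well was multiplexed: SteadyGlo luminescence measured ATXN2-luciferase expression after a fluorogenic Gly-Phe-AFC viability readout (25 uM final).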
HepG2 tox = qHTS for Inhibitors of TGF-b: Cytotox Counterscreen; AID 588856, 2011; HepG2 CAGA-GFP viability, ATP luminescence, 18 h; 410,000 compounds, 0.76% hits; Potency, µM (doses to about 46.1 µM), without a hit: at the top dose activity change, negative = cytotoxicity, hits mostly cytotoxic
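CellTiter-Glo luminescence gave cytotoxicity after 18 hours at 37 degrees C. The cells were HepG2 CAGA-GFP in 1% FBS DMEM, stimulated with 500 pg/mL TGF-beta after compound addition. %Activity was normalised to no-cell wells (complete cell-killing) and DMSO (no toxicity), and curves were fitted and classified.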
TGFb inhibitor = qHTS for Inhibitors of TGF-b | HepG2 CAGA-GFP TGF-b/SMAD3 reporter, GFP fluorescence, 18 h; TGF-beta stimulated, 500 pg/mL final | Potency, µM (doses to about 46.1 µM), for inactives: at the top dose activity, negative = inhibition, actives largely listed as inhibitors | 410,000 compounds, 1.2% hits; also: % is scaled to controls: 0 for no effect and ±100 for the full control effect; nearly all actives have a fitted effect of over 65% in size
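Read-out: total well GFP (ex488/em500-530) summed from mean per-cell fluorescence. Cells: HEPG2 CAGA-GFP, 1% FBS DMEM, 18 h at 37 degrees C with 500 pg/mL final TGF-beta. Unstimulated wells served as the full-inhibition control; stimulated DMSO wells = 0%.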
TDP1 cell CPT = qHTS for Inhibitors of human tyrosyl-DNA phosphodiesterase 1 (TDP1): qHTS in cells in presence of CPT | chicken DT40 Tdp1-/-;hTDP1 cells + 20 nM CPT, ATP luminescence, 48 h | Potency, µM (series often up to 46.2 µM), without a hit: at the top dose activity change, negative = growth inhibition, actives largely listed as inhibitors | 420,000 compounds, 12% hits; also: % is scaled to controls: 0 for no effect and ±100 for the full control effect; nearly all actives have a fitted effect of over 55% in size
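Chicken DT40 Tdp1-/- cells complemented with human TDP1, 400 cells/well, exposed to compounds plus 20 nM camptothecin for at least 48 h at 37 C; viability read as ATP content by CellTiter-Glo luminescence.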
* marks the source's active call; other numbers are inactive results. In the library only some 17% were active in any assay of this set; here they are far more common. Calls follow the shape of the dose curve; as a rule, active = well fitted curve in the direction sought with a large enough effect; inconclusive = small, poorly fitted or top-dose-only effect, or another doubt; inactive = no such curve, though single readings can be large; an effect the other way counts as inactive or inconclusive. Potency is read from the fitted curve at half-maximal effect.

For Cc1ccc2cc(CCNC(=O)c3ccc(S(=O)(=O)N4CCCCC4)cc3)c(=O)[nH]c2c1 the results were TDP1 cell noCPT 23.1µM*, ATXN viability inconclusive, ATXN2 expr inh -19.5%, HepG2 tox -6.4%, TGFb inhibitor 2.1% and TDP1 cell CPT inconclusive.
`CCCc1nc2ccc(C(=O)OC)cn2c1Cc1ccc(C)cc1` gave TDP1 cell noCPT 23.1µM*, ATXN viability inconclusive, ATXN2 expr inh 0.0%, HepG2 tox -39.0%, TGFb inhibitor -8.0% and TDP1 cell CPT 18.4µM*.
For O=C(Cc1ccccc1)NNC(=S)NC(=O)c1cccs1 the results were TDP1 cell noCPT inconclusive, ATXN viability inactive, ATXN2 expr inh -21.0%, HepG2 tox -25.7%, TGFb inhibitor -17.6% and TDP1 cell CPT inconclusive.
`CCCN(CCC)C(=O)c1cn(CC)c2ccc(S(=O)(=O)N3CCCCC3)cc2c1=O` gave TDP1 cell noCPT 10.3%, ATXN viability inactive, ATXN2 expr inh 9.3%, HepG2 tox -40.3%, TGFb inhibitor 4.1% and TDP1 cell CPT -10.3%.
For Cc1ccc(-c2nc3ccc(Br)cn3c2Cc2cccc(Cl)c2)cc1 the results were TDP1 cell noCPT 9.2µM*, ATXN viability inconclusive, ATXN2 expr inh 8.2%, HepG2 tox -39.4%, TGFb inhibitor inconclusive and TDP1 cell CPT 14.6µM*.
For COc1ccccc1NS(=O)(=O)c1ccc(C)c(NC(=O)c2ccc(S(=O)(=O)N3CCCCCC3)cc2)c1 the results were TDP1 cell noCPT 20.6µM*, ATXN viability inconclusive, ATXN2 expr inh -23.2%, HepG2 tox -1.7%, TGFb inhibitor -11.0% and TDP1 cell CPT inconclusive.
For Cc1cccc(C)c1-n1nnnc1C(c1ccnc2ccccc12)N(CCC#N)Cc1ccccc1 (stereo unspecified) the results were TDP1 cell noCPT 10.3µM*, ATXN viability inactive, ATXN2 expr inh inconclusive and TDP1 cell CPT 13µM*.
Screening CC(=O)c1ccc(N2CCN(C(=O)c3cn(Cc4ccccc4)nc3-c3cccnc3)CC2)c(F)c1 returned TDP1 cell noCPT 23.1µM*, ATXN viability inactive, HepG2 tox 4.7%, TGFb inhibitor 22.2% and TDP1 cell CPT inconclusive.
Screening O=[N+]([O-])c1ccc(N2CCN(c3ccccc3O)CC2)cc1 returned TDP1 cell noCPT -12.7%, ATXN viability inactive, ATXN2 expr inh 14.2%, HepG2 tox 12.2%, TGFb inhibitor 8.0% and TDP1 cell CPT 5.0%.
Screening COC(=O)Cc1c(C)c2ccc(OC3CCCCC3=O)c(C)c2oc1=O (stereo unspecified) returned TDP1 cell noCPT 18.4µM*, ATXN viability inactive, ATXN2 expr inh -1.4%, HepG2 tox -42.3%, TGFb inhibitor inconclusive and TDP1 cell CPT inconclusive.
CCCCN(CCCC)CCNC(=O)c1cc(=O)[nH]c2ccc(S(=O)(=O)N3CCCCCC3)cc12 was read as TDP1 cell noCPT 16.4µM*, HepG2 tox -22.2%, TGFb inhibitor -18.6% and TDP1 cell CPT inconclusive.
C[C@@]12C(=O)Nc3ccc(Br)cc3C(=O)N1[C@H]1c3ccccc3OC[C@@H]1[C@@H]2c1ccccc1 was read as TDP1 cell noCPT inconclusive, ATXN viability inactive, ATXN2 expr inh 15.6%, HepG2 tox -14.3%, TGFb inhibitor 4.0% and TDP1 cell CPT inconclusive.
O=[N+]([O-])c1nn(-c2ccc3c(c2)OCCO3)n(O)c1=NC1CCCC1 was read as TDP1 cell noCPT inconclusive, ATXN viability inactive, ATXN2 expr inh -9.6%, HepG2 tox -8.7%, TGFb inhibitor -2.3% and TDP1 cell CPT 18.4µM*.
`O=C(CN1C(=O)C(c2ccc(F)cc2)=NC12CCCCCC2)Nc1ccc(F)c(Cl)c1` gave TDP1 cell noCPT inconclusive, HepG2 tox 9.3%, TGFb inhibitor -0.9% and TDP1 cell CPT inconclusive.
Screening O=C(CCNc1cccc(F)c1)c1cc2ccccc2o1 returned TDP1 cell noCPT 14.6µM*, ATXN viability inactive, ATXN2 expr inh -0.1%, HepG2 tox -3.2%, TGFb inhibitor -19.3% and TDP1 cell CPT 16.4µM*.
For O=C(NCc1ccco1)C1CC(=O)N(c2ccc(O)cc2)C1 (stereo unspecified) the results were TDP1 cell noCPT 25.9µM*, ATXN viability inactive, ATXN2 expr inh -3.4%, HepG2 tox 4.2%, TGFb inhibitor 5.1% and TDP1 cell CPT 20.6µM*.
CCOC(=O)c1c(C)n(-c2ccccc2)c2ccc(OC(=O)c3ccccc3Cl)cc12 was read as TDP1 cell noCPT 16.4µM*, ATXN viability inconclusive, ATXN2 expr inh -2.2%, HepG2 tox -7.1%, TGFb inhibitor 5.3% and TDP1 cell CPT inconclusive.
`Cn1nc(C(F)(F)F)c(C(=O)Nc2cccc(Cl)c2)c1Cl` gave TDP1 cell noCPT inconclusive, ATXN viability inactive, ATXN2 expr inh -12.7%, HepG2 tox -0.4%, TGFb inhibitor 0.3% and TDP1 cell CPT -29.5%.
For N#Cc1cc2c(=O)n3ccccc3nc2n(-c2ccccc2Cl)c1=O the results were TDP1 cell noCPT inconclusive, ATXN2 expr inh inconclusive, HepG2 tox -12.7%, TGFb inhibitor -15.8% and TDP1 cell CPT 7.31µM*.
COc1cc2[nH]c(C(=O)N3CCc4ccccc4C3)cc2c(OC)c1OC was read as TDP1 cell noCPT 14.6µM*, ATXN viability inactive, ATXN2 expr inh 13.2%, HepG2 tox -17.3%, TGFb inhibitor 16.1% and TDP1 cell CPT inconclusive.
Cc1ccccc1S(=O)(=O)Cc1ccc(C(=O)N2CCN(c3cccc(C)c3C)CC2)o1 was read as TDP1 cell noCPT 4.11µM*, ATXN viability 17.8µM*, ATXN2 expr inh 12.6µM*, HepG2 tox -17.2%, TGFb inhibitor inconclusive and TDP1 cell CPT 5.17µM*.
Cc1ccc(N2CCN(/N=C/c3ccncc3)CC2)cc1 was read as TDP1 cell noCPT 18.4µM*, ATXN viability inactive, ATXN2 expr inh 0.0%, HepG2 tox -17.6%, TGFb inhibitor -12.4% and TDP1 cell CPT 20.6µM*.
Screening COc1cc([N+](=O)[O-])c(C)cc1NC(=O)c1ccc(OC)c(OC)c1 returned TDP1 cell noCPT inconclusive, ATXN viability inconclusive, HepG2 tox 0.6%, TGFb inhibitor 1.5% and TDP1 cell CPT -18.0%.
For COc1ccc(-c2nc(SCc3cc(=O)c4cc(C)ccc4[nH]3)n[nH]2)cc1 the results were TDP1 cell noCPT -17.5%, HepG2 tox 4.1% and TDP1 cell CPT -2.4%.
